Our source for the Inhibition values is ChEMBL document CHEMBL1157539, “Thousands of chemical starting points for antimalarial lead identification” (Nature, 2010).

SMILES strings stand for the structures. “And” between values parts separate entries of the source, which are not always exact repeats. Equal entries are not always repeated.

This assay relates to Plasmodium falciparum. Kind of assay: GSK_TCMDC: Inhibition of Plasmodium falciparum 3D7 in whole red blood cells, using parasite LDH activity as an index of growth. Test compounds present at 2uM. In kind it is functional.
In turn, `Fc1ccc2[nH]c(-c3cccc(-c4cccc(CNCC5CCCO5)c4)c3)nc2c1.O=C(O)C(F)(F)F` (stereo not given) yielded an Inhibition of 99%.
To `Cc1cc(C(=O)CN2C(=O)NC3(CCOc4ccccc43)C2=O)c(C)n1Cc1ccc(F)cc1` (stereo not given) belongs 95%; to `O=C(NCC1CCC(CNCCc2ccccc2)CC1)Nc1ccc(Cl)c(Cl)c1` (stereo not given), 96%; to `CNCCNCc1cccc(-c2ccc(-c3nc4cc(C(F)(F)F)ccc4[nH]3)cc2)c1.O=C(O)C(F)(F)F`, 100%.
To `Cl.Cn1ccc(-c2cccc(Nc3ccnc4cc(-c5nccs5)ccc34)c2)n1` belongs 100%.
As for `O=C(Nc1cccc(-c2ccc(CN3CCNCC3)cc2)c1)c1cccc(Cl)c1.O=C(O)C(F)(F)F`, the Inhibition came out at 92%.
In the case of `OC(CNC1CCCCC1)Cn1c2ccc(Br)cc2c2cc(Br)ccc21` (stereo not given) it was 98%; in that of `CC(CCc1ccccc1)NCC(O)c1ccc2c3c(cccc13)C(=O)N2C.Cl` (stereo not given), 99%; in that of `Nc1cc(-c2ccc3c(N)nccc3c2)ccc1Cl`, 91%.
In the case of `c1cn(CCCNc2ncc(-c3ccsc3)c(-c3nccs3)n2)cn1` it was 94%; in that of `Cc1cc(F)ccc1N(c1nc(-c2cc(Cl)ccc2Cl)cs1)C1CCNC1.O=C(O)C(F)(F)F` (stereo not given), 99%; in that of `COc1ccc(NC(=O)Nc2ccc(-c3ccncc3)c(C(F)(F)F)c2)cc1N1CCN(C)CC1`, 100%.
Turning to `CC(C)Nc1nc(NCCc2c[nH]cn2)nc(NCc2ccc(Cl)c(Cl)c2)n1`, the Inhibition was 88%.
In the case of `CCCC(=O)c1cnc2c(I)cccc2c1Nc1ccccc1C` it was 90%; in that of `CN1CCN(CCNc2c3ccccc3nc3ccc4ccccc4c23)CC1.Cl`, 99%; in that of `Nc1cccc(-c2ccc3ccnc(N)c3c2)c1`, 91%.
To `COCc1nc(N)nc(N)c1-c1ccc(Cl)c(Cl)c1` belongs 84%; to `CCNc1cc(C(=O)N[C@@H](Cc2ccccc2)[C@H](O)CN[C@@H](C)c2ccccc2)cc(N2CCCC2=O)c1`, 98%; to `COc1ccc(C2CC(=O)C3=C(C2)NC(C)=C(C(=O)OC(C)C)C3c2ccccc2F)cc1OC` (stereo not given), 100%.
In the case of `CN(C)Cc1ccc(-c2cc3ncnc(Nc4ccc(OCc5cccc(F)c5)c(Cl)c4)c3s2)[nH]1` it was 99%; in that of `CCN(CC)CCN(Cc1ccc(-c2ccc(C(F)(F)F)cc2)cc1)C(=O)Cn1c(SCc2ccc(F)c(F)c2F)nc(=O)c2c1CCC2.O=C(O)C(O)C(O)C(=O)O`, 91%; in that of `Cc1ccc(CCC(C)NCC(O)c2cccc(C(F)(F)F)c2)cc1` (stereo not given), 99%.
For `COCCNCc1ncsc1-c1ccc2c(Nc3ccc(Oc4ccccc4)cc3)ccnc2c1`, the Inhibition is listed as 91%.
To `Cc1cccc2nc(-c3cccc(-c4cccc(C(=O)N5CCCCC5CN5CCC(O)C5)c4)c3)[nH]c12` (stereo not given) belongs 89%; to `c1ccc(-c2cc(NCCCn3ccnc3)nc(-c3cccnc3)n2)cc1`, 84%; to `COc1ccc2ncc(F)c(CCN3CC(O)C(CNCc4nc5c(cc4Cl)OCC(=O)N5)C3)c2n1.Cl` (stereo not given), 93% and 90%.
In the case of `CCNc1cc(C(=O)N[C@@H](Cc2ccccc2)[C@H](O)CNC(C)C)cc(N2CC(c3ccccc3)CCS2(=O)=O)c1` (stereo not given in full) it was 98%.
To `CCCN/C=N/c1cc(-c2csc(NC(=N)N)n2)cc([N+](=O)[O-])c1` belongs 91%.
For the compound `Nc1ncc(-c2ccsc2)c2ccc(-c3cnc[nH]3)cc12`, the Inhibition was 100%.
Turning to `O=C(O)C(F)(F)F.c1ccc(CN2CCC(NCc3ccccc3-c3cccc(CNC4CCCC4)c3)CC2)cc1`, the Inhibition is recorded as 100%.
In the case of `Oc1ccc2ncnc(Nc3ccc(OCc4cccc(F)c4)c(Cl)c3)c2c1` it was 100%; in that of `CCCCN1C(=O)C2CC(=O)CC(C3CCCCC3)C2C1=O` (stereo not given), 97%; in that of `OC1(c2ccccc2)c2cc(Cl)ccc2OC1c1nc2c(Cl)ccc(Cl)c2o1` (stereo not given), 98%.
With `COc1c(C2CCN(CCCCNC(=O)c3ccc(NC(=O)c4ccc(C#N)cc4)cc3)CC2)ccc2c1CCCC2`, the Inhibition is 97%.
In the case of `O=C(NCCCN1CCOCC1)c1cccc(Nc2nccc(Nc3ccc(Oc4ccccc4)cc3)n2)c1` it was 98%.
The compound `O=C(c1ccc(O)c(-c2cc(Cl)cc(Cl)c2)c1)N1CCCC1` registered an Inhibition of 90%.
For `COc1cccc(Nc2nc(Nc3cccc(C#N)c3)cc(C(F)(F)F)n2)c1`, the Inhibition is 99%.
In the case of `Cl.N#Cc1ccc2c(c1)CCN(CCC1CCC(NC(=O)/C=C/c3cc(Br)cs3)CC1)CC2` (stereo not given) it was 93%.
`Cc1ccc(Nc2nc(N)c3ccccc3n2)cc1.Cl` came in with an Inhibition of 94%.
To `COc1ccc2nccc([C@@H](O)CN3CCC(NC(=O)C(c4cc5ccccc5o4)N4CCN(c5ccccc5OC)CC4)CC3)c2c1` (stereo not given in full) belongs 99%.

The term Inhibition denotes the relative decrease from the control value, in per cent.
